Laboratory results: PubChem BioAssay
Calls of active or inactive are those of the source.

What was measured:
[1] = small molecules captured by biotinylated probe aFSTL3 – biochemical, small-molecule microarray, fluorescence 635/667, stem cell growth factor project, primary screen (AID 1064); details: higher = more signal;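 also: measures binding of the biotinylated anti-FSTL3 antibody to printed compounds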
[2] = binders from COS7 lysate, DM2A8 probe, primary screen, torsin A project, cell lysate, small-molecule microarray, fluorescence 635/667 (AID 1065); details: higher = more signal, COS7 lysate expressing mutant human TOR1A
[3] = small molecules captured by biotinylated probe aFGF2 – biochemical, small-molecule microarray, fluorescence 635/667, stem cell growth factor project, primary screen (AID 1067); details: higher = more signal;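 also: measures binding of biotinylated aFGF2 protein to printed compounds on slides; z-score merges feature fluorescence and signal-to-noise across triplicate slides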
[4] = small molecules captured by biotinylated probe aFGF10 – biochemical, small-molecule microarray, fluorescence 635/667, stem cell growth factor project, primary screen (AID 1071); details: higher = more signal;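 also: score merges 667 nm spot intensity and signal to noise from triplicate slides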
[5] = biological target: Neurogenic locus notch homolog protein 2 (Homo sapiens) (UniProt Q04721); assay: small molecules binding Notch2 protein – biochemical, small-molecule microarray, 635 nm fluorescence, stem cell growth factors, primary screen (AID 1073); details: higher = more signal
Neurogenic locus notch homolog protein 2 (Homo sapiens), sequence (Q04721 whole entry, looked up, canonical isoform): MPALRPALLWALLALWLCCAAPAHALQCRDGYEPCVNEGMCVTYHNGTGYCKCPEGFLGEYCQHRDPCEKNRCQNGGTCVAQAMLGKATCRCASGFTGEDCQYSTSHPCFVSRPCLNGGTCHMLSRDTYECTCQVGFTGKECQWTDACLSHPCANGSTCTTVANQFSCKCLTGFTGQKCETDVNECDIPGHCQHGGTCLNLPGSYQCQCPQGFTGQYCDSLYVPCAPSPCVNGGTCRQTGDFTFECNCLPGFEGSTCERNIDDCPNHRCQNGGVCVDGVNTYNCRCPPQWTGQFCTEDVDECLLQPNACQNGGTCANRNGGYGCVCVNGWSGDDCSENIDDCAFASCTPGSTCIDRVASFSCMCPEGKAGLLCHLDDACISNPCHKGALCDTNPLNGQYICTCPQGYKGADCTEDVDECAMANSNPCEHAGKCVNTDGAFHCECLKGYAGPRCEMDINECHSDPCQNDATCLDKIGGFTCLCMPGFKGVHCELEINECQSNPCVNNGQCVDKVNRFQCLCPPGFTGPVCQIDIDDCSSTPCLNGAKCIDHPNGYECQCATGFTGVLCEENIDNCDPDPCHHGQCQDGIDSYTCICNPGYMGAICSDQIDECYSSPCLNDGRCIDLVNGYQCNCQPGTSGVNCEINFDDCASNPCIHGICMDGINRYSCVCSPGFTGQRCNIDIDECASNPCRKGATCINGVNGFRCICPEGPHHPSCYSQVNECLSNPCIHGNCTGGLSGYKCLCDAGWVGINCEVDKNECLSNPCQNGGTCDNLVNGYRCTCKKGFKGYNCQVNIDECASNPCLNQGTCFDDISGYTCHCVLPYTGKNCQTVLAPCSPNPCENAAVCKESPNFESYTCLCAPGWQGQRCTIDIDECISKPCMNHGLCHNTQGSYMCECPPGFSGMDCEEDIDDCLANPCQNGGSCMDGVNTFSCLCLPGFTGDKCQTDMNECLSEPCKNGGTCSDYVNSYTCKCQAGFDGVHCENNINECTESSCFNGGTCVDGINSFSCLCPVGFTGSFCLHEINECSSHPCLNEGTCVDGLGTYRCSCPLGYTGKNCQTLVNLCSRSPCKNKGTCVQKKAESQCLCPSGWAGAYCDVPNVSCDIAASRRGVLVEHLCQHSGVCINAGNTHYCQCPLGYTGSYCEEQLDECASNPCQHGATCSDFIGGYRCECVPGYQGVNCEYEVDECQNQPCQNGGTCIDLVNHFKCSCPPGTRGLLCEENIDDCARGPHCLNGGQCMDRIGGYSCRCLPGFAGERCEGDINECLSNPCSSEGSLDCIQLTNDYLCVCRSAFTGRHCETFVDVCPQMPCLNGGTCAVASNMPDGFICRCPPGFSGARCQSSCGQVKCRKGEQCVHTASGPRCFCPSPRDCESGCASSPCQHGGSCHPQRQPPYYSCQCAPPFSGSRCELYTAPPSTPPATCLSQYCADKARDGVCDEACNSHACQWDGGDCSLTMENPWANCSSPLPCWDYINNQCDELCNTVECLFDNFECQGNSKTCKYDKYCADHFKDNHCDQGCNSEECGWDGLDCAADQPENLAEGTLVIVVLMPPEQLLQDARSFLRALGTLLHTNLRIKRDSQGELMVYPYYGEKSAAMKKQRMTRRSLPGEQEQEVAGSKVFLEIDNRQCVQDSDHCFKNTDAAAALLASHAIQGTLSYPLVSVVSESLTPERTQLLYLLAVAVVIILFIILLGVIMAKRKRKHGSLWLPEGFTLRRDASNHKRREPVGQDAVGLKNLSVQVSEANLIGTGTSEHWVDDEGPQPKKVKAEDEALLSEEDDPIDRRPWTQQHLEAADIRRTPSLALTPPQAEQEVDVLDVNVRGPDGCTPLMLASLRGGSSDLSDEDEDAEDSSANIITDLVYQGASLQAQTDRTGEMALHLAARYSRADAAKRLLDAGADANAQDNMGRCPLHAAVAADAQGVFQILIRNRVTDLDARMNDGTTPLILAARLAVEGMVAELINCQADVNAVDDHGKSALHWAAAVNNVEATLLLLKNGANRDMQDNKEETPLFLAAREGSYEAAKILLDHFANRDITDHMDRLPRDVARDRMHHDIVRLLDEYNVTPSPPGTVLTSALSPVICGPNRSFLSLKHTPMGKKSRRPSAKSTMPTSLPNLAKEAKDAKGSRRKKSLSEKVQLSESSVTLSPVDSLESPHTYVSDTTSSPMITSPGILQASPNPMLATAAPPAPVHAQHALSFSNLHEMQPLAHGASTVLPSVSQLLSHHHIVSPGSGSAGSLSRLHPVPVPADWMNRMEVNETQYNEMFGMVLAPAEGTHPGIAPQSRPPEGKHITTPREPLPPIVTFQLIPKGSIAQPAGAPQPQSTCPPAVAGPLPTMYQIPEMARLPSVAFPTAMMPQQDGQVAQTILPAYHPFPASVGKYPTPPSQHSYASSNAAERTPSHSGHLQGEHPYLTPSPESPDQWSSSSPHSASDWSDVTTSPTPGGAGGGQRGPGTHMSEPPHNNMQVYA

[6] = biological target: Pro-neuregulin-1, membrane-bound isoform (Homo sapiens) (UniProt Q02297); assay: small molecules binding neuregulin-1 protein – biochemical, small-molecule microarray, fluorescence 635/667, psychiatric disease protein project, primary screen (AID 1075); details: NRG1 binding, 635 nm fluorescence, higher = more signal;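 also: score combines 667 nm spot fluorescence with signal to noise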
[7] = test system: Neuregulin-1 EGF-like domain; assay: small molecules binding NRG1 EGF domain – biochemical, small-molecule microarray, 635 nm fluorescence, primary screen (AID 1081); details: higher = more signal;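 also: binding of the protein to compounds printed on small-molecule microarray slides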
[8] = FRG1 expression reporter modulators in myotubes – cell-based, C2C12 myotubes, firefly/Renilla luciferase, luminescence, FRG1 inhibition for FSHD, primary screen (AID 1084); details: FRG1 promoter luciferase, higher = more signal, called active from +8 up or from −8 down
[9] = small molecules captured by biotinylated probe aFST – biochemical, small-molecule microarray, fluorescence 635/667, stem cell growth factor project, primary screen (AID 1086); details: higher = more signal;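 also: score merges 667 nm fluorescence with signal-to-noise of each printed compound spot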
[10] = binders of probe aHhip on microarray, primary screen, stem cell growth factor project, biochemical, small-molecule microarray, fluorescence 635/667 (AID 1087); details: higher = more signal;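 also: score merges spot fluorescence at 667nm with spot signal to noise ratio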
[11] = test system: PRMT1 (protein arginine N-methyltransferase 1); assay: small molecules binding arginine methyltransferase PRMT1 – biochemical, small-molecule microarray, 635 nm fluorescence, primary screen (AID 1088); details: higher = more signal;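 also: binding of Prmt1 protein to compounds spotted on small-molecule microarray slides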
[12] = growth effects on S. cerevisiae YJM789 – YJM789 clinical isolate, OD600, 24 h, basal, primary screen (AID 1089); details: higher = more signal, called active from +8 up or from −8 down;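 also: growth of clinical yeast isolate S. cerevisiae YJM 789 seeded 1000 cells per well; test concentration not given here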
[13] = S. pombe growth modifiers, basal conditions – strain 972, OD600, 24 h, no modulator, primary screen (AID 1090);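 also: basal condition with compound alone and no growth modifier present; test concentration not given here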; details: S. pombe 972 growth, higher = more signal, called active from +8 up or from −8 down
[14] = budding yeast growth modifiers under rapamycin – strain BY4716, OD600, 96 h, primary screen (AID 1091); also: test concentration not given here; details: S. cerevisiae BY4716 + rapamycin, higher = more signal, called active from +8 up or from −8 down
[15] = biological target: Torsin-1A-interacting protein 2 (Homo sapiens) (UniProt Q8NFQ8); assay: small molecules binding lysate-expressed LULL1 – cell lysate, human LULL1 lysate, 635/667 nm fluorescence, primary screen (AID 1092); details: small-molecule microarray, hLULL1 lysate binding, 635 nm fluorescence; higher = more signal;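 also: probe is lysate of COS7 cells overexpressing human LULL1; score merges per-feature 667 nm fluorescence with signal-to-noise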
[16] = optical density change of DRC41 E. coli – strain DRC41, OD650, 24 h, E. coli filamentation project, primary screen (AID 1093);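 also: MC1000 strain lacking acrAB efflux and sulA so SOS filamentation is blocked; test concentration not given here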; details: E. coli DRC41 growth, higher = more signal, called active from +8 up or from −8 down
[17] = probe aLefty2 binding to arrayed compounds – biochemical, biotinylated probe, 635/667 nm fluorescence, primary screen (AID 1094); details: small-molecule microarray, higher = more signal;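 also: score merges spot fluorescence near 667 nm with spot signal-to-noise ratio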
[18] = test system: Noggin (protein binding on small-molecule microarray); assay: small molecules binding Noggin protein – biochemical, 635/667 nm fluorescence, primary screen (AID 1095); details: 635 nm fluorescence, higher = more signal;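 also: score merges 667 nm feature fluorescence with signal to noise over triplicate slides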
[19] = biological target: Neurogenic locus notch homolog protein 3 (Homo sapiens) (UniProt Q9UM47); assay: small molecules binding NOTCH3 protein – biochemical, 635/667 nm fluorescence, primary screen (AID 1096); details: small-molecule microarray, 635 nm fluorescence, higher = more signal
Neurogenic locus notch homolog protein 3 (Homo sapiens), sequence (Q9UM47 whole entry, looked up): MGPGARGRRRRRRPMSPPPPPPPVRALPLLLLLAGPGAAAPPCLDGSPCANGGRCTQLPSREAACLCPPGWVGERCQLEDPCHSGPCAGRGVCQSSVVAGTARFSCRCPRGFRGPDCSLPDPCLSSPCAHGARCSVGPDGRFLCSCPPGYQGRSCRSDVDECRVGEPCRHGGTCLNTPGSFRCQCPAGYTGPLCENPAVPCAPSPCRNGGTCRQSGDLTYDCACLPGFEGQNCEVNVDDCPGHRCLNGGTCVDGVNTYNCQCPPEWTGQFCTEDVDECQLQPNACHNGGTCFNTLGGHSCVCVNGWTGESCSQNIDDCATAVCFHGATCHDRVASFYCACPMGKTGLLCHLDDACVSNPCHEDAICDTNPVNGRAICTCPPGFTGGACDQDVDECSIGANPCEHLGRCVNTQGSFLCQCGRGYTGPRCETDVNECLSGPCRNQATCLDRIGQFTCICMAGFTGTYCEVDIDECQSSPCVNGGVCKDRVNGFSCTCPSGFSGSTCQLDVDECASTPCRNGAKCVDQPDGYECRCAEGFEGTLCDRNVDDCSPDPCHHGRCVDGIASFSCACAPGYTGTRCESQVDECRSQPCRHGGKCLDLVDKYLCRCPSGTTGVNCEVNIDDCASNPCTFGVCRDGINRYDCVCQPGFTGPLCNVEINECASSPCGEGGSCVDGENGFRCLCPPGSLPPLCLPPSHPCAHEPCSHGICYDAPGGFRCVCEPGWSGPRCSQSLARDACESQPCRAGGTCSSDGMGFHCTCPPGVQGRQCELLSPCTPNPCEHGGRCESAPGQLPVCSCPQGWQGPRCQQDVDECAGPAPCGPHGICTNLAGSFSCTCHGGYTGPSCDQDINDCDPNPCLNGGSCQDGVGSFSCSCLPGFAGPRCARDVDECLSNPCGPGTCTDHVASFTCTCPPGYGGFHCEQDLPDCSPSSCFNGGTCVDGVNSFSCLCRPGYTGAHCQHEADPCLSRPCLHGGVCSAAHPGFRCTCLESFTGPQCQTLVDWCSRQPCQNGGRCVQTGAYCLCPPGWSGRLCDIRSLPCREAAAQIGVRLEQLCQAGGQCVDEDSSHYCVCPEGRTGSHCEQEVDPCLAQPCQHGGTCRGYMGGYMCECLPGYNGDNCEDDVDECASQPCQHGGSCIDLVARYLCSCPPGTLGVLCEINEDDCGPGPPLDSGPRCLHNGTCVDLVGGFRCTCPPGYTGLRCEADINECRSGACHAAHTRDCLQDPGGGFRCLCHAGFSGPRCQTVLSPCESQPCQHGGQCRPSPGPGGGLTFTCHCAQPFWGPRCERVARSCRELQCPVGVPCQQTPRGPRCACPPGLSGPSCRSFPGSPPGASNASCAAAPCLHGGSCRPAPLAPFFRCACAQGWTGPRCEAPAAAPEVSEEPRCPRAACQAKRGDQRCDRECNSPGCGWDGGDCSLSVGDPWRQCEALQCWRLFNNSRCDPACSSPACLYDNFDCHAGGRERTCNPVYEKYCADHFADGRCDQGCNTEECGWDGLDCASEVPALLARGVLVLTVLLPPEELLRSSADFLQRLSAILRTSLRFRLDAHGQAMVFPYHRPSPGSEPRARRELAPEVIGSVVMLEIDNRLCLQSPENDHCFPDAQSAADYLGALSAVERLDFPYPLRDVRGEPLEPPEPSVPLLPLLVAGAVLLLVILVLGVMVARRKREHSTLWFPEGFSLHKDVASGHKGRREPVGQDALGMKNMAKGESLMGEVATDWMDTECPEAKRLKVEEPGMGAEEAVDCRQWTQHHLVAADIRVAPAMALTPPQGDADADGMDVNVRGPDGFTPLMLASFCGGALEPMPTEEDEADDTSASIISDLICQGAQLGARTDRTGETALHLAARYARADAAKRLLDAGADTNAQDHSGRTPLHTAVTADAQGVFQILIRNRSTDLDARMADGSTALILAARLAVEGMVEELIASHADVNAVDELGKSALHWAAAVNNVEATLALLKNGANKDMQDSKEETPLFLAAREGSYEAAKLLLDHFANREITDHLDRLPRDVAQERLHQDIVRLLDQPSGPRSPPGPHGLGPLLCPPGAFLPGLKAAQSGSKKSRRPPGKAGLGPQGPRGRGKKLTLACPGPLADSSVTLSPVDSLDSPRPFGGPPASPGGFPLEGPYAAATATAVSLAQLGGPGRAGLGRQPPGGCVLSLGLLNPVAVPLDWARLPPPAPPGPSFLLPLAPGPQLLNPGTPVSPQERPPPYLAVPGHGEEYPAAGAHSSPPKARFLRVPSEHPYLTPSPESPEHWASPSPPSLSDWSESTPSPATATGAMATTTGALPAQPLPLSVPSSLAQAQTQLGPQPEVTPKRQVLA

[20] = probe aEGFR binding to arrayed compounds – biochemical, biotinylated probe, 635/667 nm fluorescence, primary screen (AID 1097); details: small-molecule microarray, higher = more signal;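 also: probe is a biotinylated anti-EGFR antibody binding compounds printed on slides; score combines fluorescence near 667 nm and signal to noise of each spot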

Structure (SMILES) | composite z-score [1] | composite z-score [2] | composite z-score [3] | composite z-score [4] | composite z-score [5] | composite z-score [6] | composite z-score [7] | z-score [8] | composite z-score [9] | composite z-score [10] | composite z-score [11] | z-score [12] | z-score [13] | z-score [14] | composite z-score [15] | z-score [16] | composite z-score [17] | composite z-score [18] | composite z-score [19] | composite z-score [20]
COC(=O)[C@H](C)NC(=O)CCC1CC(OC(=O)NCc2cccc3ccccc23)CC2(CCCC(COC(=O)NCc3cccc(C(F)(F)F)c3)O2)O1 (stereo not given in full) | -0.428 | 0.182 | -0.0316 | 0.762 | 1.17 | 1.09 | 1.01 | -0.374 (inactive) | 0.657 | -0.271 | 1.41 | -2.05 (inactive) | -0.645 (inactive) | 0.523 (inactive) | 1.78 | -1.21 (inactive) | -0.139 | 0.6 | 1.09 | 0.151
CC(CCN1CCc2nc(-c3ccccc3)c(-c3ccccc3)cc2C1)=NO[C@H](C)c1cn([C@H](CO)Cc2ccccc2)nn1 | -0.11 | 0.575 | -0.0569 | -0.332 | -0.54 | 0.164 | 0.299 | -0.327 (inactive) | -0.125 | -0.13 | 0.485 | -0.0115 (inactive) | -0.989 (inactive) | -4.22 (inactive) | 0.381 | 0.561 (inactive) | 0.0272 | 0.622 | -0.0395 | -0.122
CCOC(=O)CCN1C(=O)[C@H]2[C@H]3[C@H](O)[C@H](O)CC(=NO[C@@H]4O[C@H](CO)[C@@H](O)[C@H](O)[C@H]4O)[C@H]3CC[C@H]2C1=O | -0.379 | 0.508 | 0.0395 | 0.232 | 0.44 | 0.0332 | 0.569 | 0.261 (inactive) | 0.857 | -0.195 | -0.145 | -0.703 (inactive) | 0.354 (inactive) | -0.387 (inactive) | 0.211 | 0.389 (inactive) | 0.0008 | 0.404 | 0.195 | -0.115
CC(CCC(=O)OC[C@H]1O[C@H](C#Cc2ccccc2)C=C[C@@H]1Oc1ccc(C)cc1)=NOC[C@@H](C)[C@H](OCc1ccccc1)C(C)C | -0.205 | -0.0926 | -0.121 | -0.122 | -0.67 | -1.01 | -1.05 | -0.234 (inactive) | -0.114 | -0.175 | -0.694 | -0.78 (inactive) | 0.484 (inactive) | -0.468 (inactive) | -1.27 | -0.346 (inactive) | -0.342 | 0.809 | -1.27 | -0.24
CCc1cc2c(nc1CC)CCN(CCC(C)=NO[C@@H]1O[C@H](COC(C)=O)[C@@H](OC(C)=O)[C@H](OC(C)=O)[C@H]1OC(C)=O)C2 | -0.191 | 0.905 | 0.0333 | 0.928 | 0.839 | 0.408 | 0.996 | 1.05 (inactive) | 0.365 | -0.0994 | 1.55 | -0.149 (inactive) | -0.35 (inactive) | 0.143 (inactive) | 0.809 | -0.551 (inactive) | -0.0271 | 1.06 | 1.1 | 0.131
COC(=O)CC=C[C@@H](C)[C@@H](C=NOC[C@@H](C)[C@H](OCc1ccccc1)C(C)C)OC | -0.598 | -0.163 | -0.0985 | 0.229 | 0.0445 | -0.296 | 0.413 | 0.947 (inactive) | -0.0348 | -0.395 | 0.823 | 0.0783 (inactive) | -0.466 (inactive) | 1.13 (inactive) | 0.227 | -0.0725 (inactive) | -0.215 | 0.293 | 0.232 | -0.126
CO[C@@H]1COC(=O)[C@@H]2CCCN2C(=O)[C@@H](C)COC(=O)CCC[C@H]1C | -0.468 | 0.352 | -0.0836 | 0.367 | 0.997 | -0.0887 | 1.19 | -0.343 (inactive) | -0.288 | -0.0645 | 1.55 | -1.86 (inactive) | -0.875 (inactive) | -0.815 (inactive) | 0.871 | -0.76 (inactive) | -0.176 | 0.456 | 0.525 | 0.158
CC(C)[C@@H](OCc1ccccc1)[C@H](C)C=NO[C@H](C)c1cn([C@@H]2COC[C@H]2O)nn1 | -0.478 | 0.402 | -0.0262 | 0.281 | 0.794 | -0.0746 | 1.07 | 0.476 (inactive) | -0.0844 | 0.165 | 1.55 | -1.02 (inactive) | -0.121 (inactive) | 0.0703 (inactive) | 1.28 | 1.13 (inactive) | -0.162 | 0.871 | 0.968 | -0.0111
CO[C@@H]1C=CCC(=O)N[C@@H](C)C(=O)OC[C@@H](OC)[C@H](C)C=CCC(=O)OC[C@H]1C | -0.596 | 2.23 | -0.116 | -0.631 | -0.88 | -0.503 | 0.233 | -0.163 (inactive) | -0.045 | 0.0373 | 1.37 | -0.563 (inactive) | -0.832 (inactive) | -0.333 (inactive) | -1.33 | 0.615 (inactive) | -0.124 | 1.89 | 0.312 | -0.0357
COC(=O)C1=C(C)N(Cc2ccccc2)C2=C3C(=O)OCC[C@@H]3[C@@](O)(C(=O)OC)C(=O)N2[C@@H]1c1ccccc1 | -0.69 | -0.0402 | -0.118 | 0.495 | 0.346 | -0.143 | 0.0271 | 0.245 (inactive) | -0.0464 | 0.0139 | -0.737 | 0.833 (inactive) | -0.992 (inactive) | -0.265 (inactive) | 0.0296 | 0.659 (inactive) | -0.0342 | 0.454 | 0.542 | 0.0035
